Compound activity from PubChem BioAssay.
DAX1 inh-1: DAX1 (NR0B1) inhibitors on StAR promoter, primary screen, cell-based, luminescence, SF-1 (NR5A1), full-length DAX-1 | HEK293T StAR-luciferase reporter, SF-1/DAX-1 repression relief | inhibition, % at 6.8 µM | actives 1.1% (n = 370,000) | AID 652010, 2013;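 active = inhibition above the mean over all tested compounds plus 3 SD, cut at about 3.6% in these data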;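 also: 0% = DAX-1 cells with DMSO and 100% = cells lacking DAX-1 with DMSO; higher inhibition means more luminescence from relief of DAX-1 repression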
hcDAF12 agonist: H. contortus DAF-12 nuclear receptor activators, primary screen, cell-based, luminescence, HEK293, lit1-tk-luc reporter; HEK293 hcDAF-12 lit1-tk-luc reporter; 0% DMSO, 100% Δ7-dafachronic acid; activation, % at 6.8 µM; actives 1.4% (n = 370,000); AID 652067, 2013;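 active = activation above the mean of all tested compounds plus 3 SD, cut at about 5.5% in these data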;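 also: 100% = response to 3 µM Δ7-dafachronic acid high control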
hgDAF-12 ag: H. glycines DAF-12 receptor agonists, primary screen, cell-based, luminescence, HEK293, GAL4 fusion, UAS-luciferase; Nuclear hormone receptor DAF-12 (Heterodera glycines), GAL4 fusion; HEK293 GAL4-hgDAF12 UAS-luciferase reporter, agonist luminescence; normalized to butyrate control; activation, % at 6.8 µM; actives 1.8% (n = 370,000); AID 687014, 2013;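 active = activation above a cutoff set at the mean of all screened compounds plus 3 SD, cut at about 10% in these data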;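 also: 0% = DMSO wells and 100% = sodium butyrate wells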
ssDAF-12 act: S. stercoralis DAF-12 nuclear receptor activators, primary screen, cell-based, luminescence, HEK293, GRIP1 co-expression, lit1-tk-luc; activation, % at 6.8 µM; actives 1% (n = 370,000); HEK293 ssDAF-12/GRIP1 lit1-tk-luc reporter; % of 3 µM dafachronic acid response; Nuclear hormone receptor DAF-12 (Strongyloides stercoralis);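 active = activation above the mean over all tested compounds plus 3 SD, cut at about 0.9% in these data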;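 also: 0% = DMSO-only wells and 100% = 3 µM delta7-dafachronic acid wells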
DAX1 inh-2: DAX1 (NR0B1) inhibitors, primary screen, cell-based, HEK293, Gal4-DAX1, luciferase luminescence | Nuclear receptor subfamily 0 group B member 1 (Homo sapiens), P51843 | HEK293 Gal4-DAX1 luciferase reporter | inhibition, % at 6.75 µM | actives 0.99% (n = 340,000) | AID 504766, 2011;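 active = inhibition above the mean over all tested compounds plus 3 SD, cut at about 4.2% in these data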;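 also: 0% = DAX1-transfected cells with DMSO and 100% = empty-vector control cells with DMSO; inhibition shows as a rise in luminescence from relieved DAX1 repression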
Target sequence (P51843 207-470 limits assumed): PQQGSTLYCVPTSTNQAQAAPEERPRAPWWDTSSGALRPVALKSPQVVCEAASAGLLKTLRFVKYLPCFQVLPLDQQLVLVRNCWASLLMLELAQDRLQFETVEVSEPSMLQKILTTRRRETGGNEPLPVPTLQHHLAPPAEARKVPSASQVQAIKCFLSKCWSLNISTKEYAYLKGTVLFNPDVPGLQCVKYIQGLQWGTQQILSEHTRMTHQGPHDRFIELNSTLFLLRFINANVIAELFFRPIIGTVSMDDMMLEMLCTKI
DAX1 conf: DAX1 (NR0B1) inhibitors relieving SF-1 repression, confirmation, cell-based, luminescence, HEK293T, full-length DAX-1, SF-1 activated StAR promoter | actives 87% (n = 2,400) | HEK293T StAR-promoter luciferase reporter, SF-1/DAX-1 repression | inhibition, % at 6.8 µM | shares compounds with DAX1 inh-1 | AID 652134, 2013;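 active = inhibition above the average of every tested compound plus 3 SD, cut at about 3.8% in these data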;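 also: 0% = DAX-1 cells with DMSO and 100% = no DAX-1 control cells with DMSO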
SF1 mutant ctr: StAR reporter signal changes without DAX1, counter-screen for DAX1 inhibitor project, cell-based, luminescence, AF-2 mutant SF-1, transactivation; shares compounds with DAX1 inh-1; inhibition, % at 6.8 µM; HEK293 StAR-luciferase, SF-1 AF2 mutant; actives 78% (n = 2,400); AID 652136, 2013;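 active = inhibition above the mean of all tested compounds plus 3 SD, cut at about 3% in these data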;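 also: 0% = DAX-1 transfected cells with DMSO and 100% = cells without DAX-1 with DMSO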
* marks the source's active call; other numbers are inactive results; x = no result shown. Most compounds without a hit are left out; they make up all but 4.1% or so of the library.

SMILES	DAX1 inh-1	hcDAF12 agonist	hgDAF-12 ag	ssDAF-12 act	DAX1 inh-2	DAX1 conf	SF1 mutant ctr
Cc1ccc(CC(=O)O/N=C(\N)c2ccccn2)cc1	5.0*	1.8	11.2*	-0.6	0.7	4.0*	3.2*
O=C(CSCc1ccccc1)N=Nc1c(O)[nH]c2ccccc12	0.7	1.9	5.7	0.0	-0.8	x	x
CCC(C)NC(=O)CN1C(=O)C2CCCCN2C(=O)c2ccccc21 (configuration not stated)	-0.1	-0.4	-1.1	-1.2	x	x	x
COc1ccccc1NC(=O)CSCC(N)=O	1.3	2.7	0.8	-0.4	0.7	x	x
CC(=O)NNc1nc(-c2ccccc2)cs1	0.3	3.7	0.7	-0.6	-0.4	x	x
COc1ccc(C)c2sc(=NC(=O)c3cccc(N4C(=O)CCC4=O)c3)n(C)c12	0.4	0.3	-0.8	-0.8	2.5	x	x
Cc1ccc(NC(=O)c2ccc3c(c2)OCCO3)nc1	6.1*	1.4	11.5*	-0.1	-1.5	3.0	1.3
O=C(NC1CCCCC1)c1cc2cc(Br)ccc2o1	0.1	3.5	9.0	0.0	3.1	x	x
C[C@H](O)[C@@H]1C(=O)N2CCc3c([nH]c4c(-c5ccc6c(c5)OCO6)cccc34)[C@@H]2C[C@@H]1N(C)C(=O)OCc1ccccc1	-0.4	-1.4	1.8	-1.5	x	x	x
O=C(N/N=C/c1ccc2c(c1)OCO2)c1ccccn1	4.7*	3.9	9.9	-0.1	-1.1	10.7*	2.1
O=C(Nc1c(-c2ccccc2)[nH][nH]c1=O)c1ccc(Br)cc1	-0.3	-1.7	-1.2	-1.3	x	x	x
COc1ccccc1C(=O)NC1CCCCN(Cc2ccc(C)cc2)C1=O (configuration not stated)	-0.6	0.7	1.4	-1.1	x	x	x
Cc1ccc(OCC(=O)Nc2ccc3c(c2)OCO3)c(C)c1	6.5*	3.5	13.0*	-0.8	0.8	7.2*	5.7*
CC(C)c1ccc(/C=C2\SC(=O)N(CC(=O)NCCCn3ccnc3)C2=O)cc1	6.8*	3.5	10.7*	0.2	0.8	6.2*	6.5*
COc1ccc(CC(=O)O/N=C(\N)c2ccccn2)cc1OC	0.8	0.3	0.7	-0.5	0.8	x	x
O=C(C1CCCN1S(=O)(=O)c1ccccc1[N+](=O)[O-])N1CCN(c2ccccc2)CC1 (configuration not stated)	-0.3	-1.1	-0.8	-0.1	x	x	x
C/C(=N/NC(=O)c1ccco1)c1ccc(NC(=O)c2ccc(Br)o2)cc1	5.9*	3.6	8.5	-0.6	0.4	3.0	2.3
CCOC(=O)COc1ccc(C(C)c2ccc(NC(=O)OC(C)(C)C)cc2)cc1 (configuration not stated)	0.0	-1.3	-0.4	-1.1	x	x	x
Cc1sc2nc(SCC(=O)Nc3ccc(Cl)c(C(=O)O)c3)[nH]c(=O)c2c1C	6.0*	5.3	17.1*	0.7	0.8	12.3*	9.5*
CC(C)[C@H](N)C(=O)N1CCC[C@@H]1C(=O)N1CCC2CCN(S(=O)(=O)c3ccccc3)CC21 (some centres not stated)	-0.2	-0.4	1.9	-0.9	x	x	x
COc1ccccc1NS(=O)(=O)c1cc(NC(=O)c2ccc(NC(C)=O)cc2)ccc1N1CCOCC1	7.0*	-1.4	-4.3	-1.4	1.6	10.5*	0.3
O=C(Nc1ccc2ccccc2c1)c1cccnc1	4.7*	2.8	8.2	0.0	2.2	11.2*	7.7*
Cc1nc(Nc2ccccc2)sc1C(=O)c1ccccc1	-0.1	0.1	5.9	-1.5	x	x	x
Cc1cc(F)ccc1-c1cc(C(=O)Nc2ccc(F)cc2)[nH]n1	9.6*	1.8	11.8*	0.0	x	11.1*	5.6*
COc1ccc(Cc2c(-c3ccc(F)cc3)nc3ccc(Cl)cn23)c(C)c1	2.6	3.8	7.9	0.0	x	x	x
SMILES	DAX1 inh-1	hcDAF12 agonist	hgDAF-12 ag	ssDAF-12 act	DAX1 inh-2	DAX1 conf	SF1 mutant ctr
O=C(CSc1nnc(NC(=O)c2ccccc2)s1)NCC1CCCO1 (configuration not stated)	6.2*	1.9	7.2	-0.2	0.0	4.2*	4.3*
O=C(OCCn1c(=S)sc2ccccc21)c1ccccc1	6.7*	2.0	6.9	0.3	3.4	9.1*	7.1*
O=C(NCCc1ccccc1)OCc1cn(Cc2cccc(F)c2F)nn1	0.1	-0.3	1.2	0.1	x	x	x
C[C@H](CO)N1C[C@H](C)[C@H](CN(C)C(=O)Nc2ccc(F)cc2)OCc2cnnn2CCCC1=O	0.8	-2.4	-2.5	-1.1	1.4	x	x
CCCOc1ccc(C(=O)Nc2ccc3c(c2)OCO3)cc1	10.5*	1.6	7.5	-0.3	1.2	9.6*	4.9*
CCOC(=O)NC1CCc2cc(OC)c(OC)c(OC)c2-c2ccc(SC)c(=O)cc21 (configuration not stated)	5.0*	-0.7	-5.6	-0.7	-0.3	13.1*	-7.1
CCC(CC)NC(=O)O[C@H]1CC[C@@]23CCCN2C(=O)CCC[C@H]3[C@H]1C	x	-1.1	1.2	-1.9	x	x	x
O=C(NCCCN1CCOCC1)c1ccccc1N1C(=O)[C@@H]2Cc3c([nH]c4ccccc34)C(c3ccc(F)cc3)N2C1=O (some centres not stated)	-0.9	1.1	2.3	-1.2	1.0	x	x
COCCNC(=O)C1(C)Cc2c(-c3ccc4c(c3)OCO4)ccnc2O1 (configuration not stated)	-2.2	-2.8	1.6	-1.7	x	x	x
Nc1cccc2cc(-c3ccccc3)oc12	5.3*	1.7	7.0	0.1	1.5	6.5*	5.6*
CC(C)(C)c1ccc(-c2nnc(SCC(=O)NCC3CCCO3)n2N)cc1 (configuration not stated)	6.5*	0.6	-1.1	-0.7	1.2	2.7	1.2
CCC[C@H]1[C@@H](OC(=O)N2CCN(c3ccccc3)CC2)CC[C@@]23CCCN2C(=O)CCC[C@@H]13	x	-2.6	1.6	-1.8	x	x	x
O=C(N/N=C/c1ccc(OC(=O)c2cccs2)cc1)c1ccccn1	6.9*	4.7	7.3	0.1	1.2	8.1*	4.7*
Cc1cccc(NC(=O)CSc2nc3sc(C)cc3c(=O)n2C)c1	-1.7	-2.5	3.1	-1.5	0.2	x	x
O=C(NCC(=O)N1CCCCC1)c1sc2ccccc2c1Cl	5.8*	0.6	8.3	0.0	2.2	5.5*	3.4*
CCCC(=O)Nc1ccc(NC(=O)c2ccccc2)nc1	4.7*	3.1	5.3	-0.1	1.3	13.3*	6.6*
CCCCc1nnc(NC(=O)C2=COCCO2)s1	7.3*	4.8	7.8	1.0*	1.2	7.3*	5.6*
